# Measured values as given in PubChem BioAssay (EPA / NIEHS).
# Results filed as inconclusive are left out. Calls of active or inactive are those of the source. How the source made its calls, unless noted: active means hit-call score of the fitted dose curve at least 0.9, where 1 is the maximum; inactive means score below 0.9.
# Experiments:
# [1] = CCTE_Simmons_MITO_viability: CellTiter-Glo Viability Assessment for CCTE's HepG2 Seahorse XF Respirometric Screening Assay [post-hoc], Simmons Lab (AID 2284007; active means hit-call score of the fitted dose curve at least 0.9, where 1 is the maximum)
# Procedure, shortened: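 Luciferase-coupled ATP luminescence, single endpoint. HepG2, post-respirometry. Compound 125 nM–100 uM final, 7 conc., 90 min. n=3 biological, technical singles. DMSO vehicle/baseline; dichlone 10 nM–100 uM, 8 conc., as positive control.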
# [2] = CCTE_Harrill_HTTr_Viability_MCF7: CCTE's 6-hour Cell Viability Assessment for the High-Throughput Transcriptomics (HTTr) Platform, in MCF-7 cells cultured in DMEM + 10% fetal bovine serum, Harrill Lab (AID 2284010)
# Procedure, shortened: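 PI exclusion, high-content imaging; 8-pt dilution series, 6 h exposure; bidirectional fit vs DMSO (neg. ctrl/baseline); gain of signal = loss of membrane integrity.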
# [3] = CCTE_Harrill_HTTr_Apoptosis_MCF7: CCTE's 6-hour Apoptosis Assessment for the High-Throughput Transcriptomics (HTTr) Platform, in MCF-7 cells cultured in DMEM + 10% fetal bovine serum, Harrill Lab (AID 2284011)
# Procedure, shortened: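 High-content imaging of CellEvent Caspase 3/7 Green signal follows a six-hour exposure, with eight concentrations per chemical. MCF-7 cells grown in DMEM plus 10% fetal bovine serum; activity fitted in both directions against DMSO.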
# [4] = CCTE_Harrill_HTTr_CellCount_MCF7: CCTE's Cell Proliferation Assessment for the High-Throughput Transcriptomics (HTTr) Platform, Harrill Lab (AID 2284012; active means hit-call score of the fitted dose curve at least 0.9, where 1 is the maximum;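 further: count of Hoechst-stained nuclei per well by high-content imaging in MCF-7 cells; cells exposed to compound for six hours; intended direction is loss of nuclei count meaning fewer cells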)
# Procedure, shortened: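 Readout: Hoechst nuclear count by high-content imaging. MCF-7, 8-point dilution series, 6 h exposure. Bidirectional fit vs DMSO baseline.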
# [5] = CCTE_Shafer_MEA_acute_spike_number: CCTE's Neural Acute Assay for Total Number of Spikes, Shafer Lab (AID 2284008);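 on AC50: curve fitted for decrease in spike count so AC50 reflects inhibitors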
# Procedure, shortened: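 Total spike count from 40 min recordings before and during compound exposure (0.03-40 uM), given as per-well percent change. Cortical cultures from rat, DIV 13 or 15, 37 C; adaptive detection threshold 8x rms noise.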
# [6] = CCTE_Shafer_MEA_acute_firing_rate_mean: CCTE's Neural Acute Assay for Mean Firing Rate, Shafer Lab (AID 2284009);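 further: analyzed for loss of signal so actives lower firing rate relative to DMSO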
# Procedure, shortened: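 Primary rat cortical neurons on 16-electrode MEA wells were exposed on DIV 13 or 15 to compound (0.03-40 uM). Spike counts per recording time, averaged over electrodes, were compared between 40-min baseline and 40-min post-exposure recordings as percent change.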
# [7] = CCTE_Shafer_MEA_acute_burst_number: CCTE's Neural Acute Assay for Single-Electrode Bursts, Shafer Lab (AID 2284013)
# Procedure, shortened: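 Primary rat cortical neurons on 16-electrode MEA wells, DIV 13 or 15, exposed to compound (0.03-40 uM; ≥3 wells); 40-min recordings at 37 C before and after treatment. Burst count expressed as percent change from baseline, DMSO as negative control.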
# [8] = CCTE_Shafer_MEA_acute_burst_duration_mean: CCTE's Neural Acute Assay for Mean Burst Duration, Shafer Lab (AID 2284014);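 further: hits are decreases in mean burst duration relative to DMSO controls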
# Procedure, shortened: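 Mean burst duration was compared between a 40 min baseline and a 40 min recording in the presence of compound (0.03-40 uM, 37 C), giving percent change per well. Cultures were rat cortical neurons at DIV 13 or 15; wells needed ≥10 active electrodes.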
# [9] = CCTE_Shafer_MEA_acute_per_burst_spike_number_mean: CCTE's Neural Acute Assay for Average Number of Spikes Per Burst, Shafer Lab (AID 2284015);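 further: hits are decreases in mean spikes per burst versus baseline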
# Procedure, shortened: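 Rat primary cortical neurons on 48-well MEAs (DIV 13 or 15) were treated with 0.03-40 uM compound at 37 C. Mean spikes per burst over 40 min were recorded before and after exposure and expressed as percent change from baseline, relative to DMSO.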
# [10] = CCTE_Shafer_MEA_acute_interburst_interval_mean: CCTE's Neural Acute Assay for Mean Interburst Interval, Shafer Lab (AID 2284016);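 further: percent change of mean interburst interval versus each well's own pre-dose baseline; curves fitted for decrease in interburst interval relative to DMSO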
# Procedure, shortened: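 Rat primary cortical neurons on 48-well MEAs at DIV 13 or 15 were exposed acutely to 0.03-40 uM. Spikes detected at 8x rms noise, 37 C. Mean interburst interval from 40 min recordings expressed as percent change from 40 min pre-treatment baseline.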
smiles,measurement,setting,value
O=C(O)C1(c2ccc3c(c2)OC[C@H](Cc2ccc(-c4ccccc4)cc2)[C@H]3O)CCCC1,outcome,[1],inactive
same,outcome,[2],inactive
same,outcome,[3],inactive
same,outcome,[4],inactive
Cc1ccccc1OP(=O)(Oc1ccccc1C)Oc1ccccc1C,AC50,[5],25400 nM (active)
same,outcome,[6],inactive
same,outcome,[7],inactive
same,AC50,[8],21700 nM (active)
same,AC50,[9],27800 nM (active)
same,AC50,[10],23500 nM (active)
C=CCN=C=S,outcome,[2],inactive
same,outcome,[3],inactive
CCOP(=O)(OCC)OC(=CCl)c1ccc(Cl)cc1Cl,outcome,[2],inactive
same,outcome,[3],inactive
COc1nn(C(=O)NS(=O)(=O)c2ccccc2OC(F)(F)F)c(=O)n1C,outcome,[2],inactive
same,outcome,[3],inactive
Oc1ccc(Cc2ccc(O)cc2)cc1,AC50,[5],4.54 nM (active)
same,AC50,[6],3.77 nM (active)
same,outcome,[2],inactive
same,outcome,[3],inactive
same,outcome,[4],inactive
same,AC50,[7],3 nM (active)
same,outcome,[8],inactive
same,AC50,[9],25300 nM (active)
same,outcome,[10],inactive
CC1(C)[C@H](C(=O)O[C@H](C#N)c2cccc(Oc3ccccc3)c2)[C@@H]1/C=C(\Cl)C(F)(F)F,AC50,[5],1180 nM (active)
same,AC50,[6],1180 nM (active)
same,outcome,[2],inactive
same,outcome,[3],inactive
same,outcome,[4],inactive
same,outcome,[7],inactive
same,AC50,[8],761 nM (active)
same,AC50,[9],679 nM (active)
same,AC50,[10],1290 nM (active)
CC(C)[C@@H](Nc1ccc(C(F)(F)F)cc1Cl)C(=O)OC(C#N)c1cccc(Oc2ccccc2)c1 (stereo partly drawn),AC50,[5],936 nM (active)
same,AC50,[6],1250 nM (active)
same,outcome,[2],inactive
same,outcome,[3],inactive
same,outcome,[7],inactive
same,AC50,[8],841 nM (active)
same,AC50,[9],840 nM (active)
same,AC50,[10],2120 nM (active)
C[C@@H]1O[C@@H](O[C@H]2C[C@@H](O)[C@]3(CO)[C@H]4[C@H](O)C[C@]5(C)[C@@H](C6=CC(=O)OC6)CC[C@]5(O)[C@@H]4CC[C@]3(O)C2)[C@H](O)[C@H](O)[C@H]1O,outcome,[2],inactive
same,outcome,[3],inactive
C1CN2CCN1CC2,outcome,[2],inactive
same,outcome,[3],inactive
CCCCCCCCCCCCCCC(Br)C(=O)O (stereo not drawn),outcome,[2],inactive
same,outcome,[3],inactive
Cc1cc(C(F)(C(F)(F)F)C(F)(F)F)ccc1NC(=O)c1cccc(I)c1C(=O)NC(C)(C)CS(C)(=O)=O,AC50,[5],1680 nM (active)
same,AC50,[6],1680 nM (active)
same,outcome,[2],inactive
same,outcome,[3],inactive
same,AC50,[7],1390 nM (active)
same,outcome,[8],inactive
same,AC50,[9],20700 nM (active)
same,outcome,[10],inactive
CC(C)O.CC(C)O.OCCN(CCO)CCO.OCCN(CCO)CCO.[Ti],outcome,[2],inactive
same,outcome,[3],inactive
O=S1OC[C@@H]2[C@H](CO1)[C@]1(Cl)C(Cl)=C(Cl)[C@@]2(Cl)C1(Cl)Cl (stereo partly drawn),outcome,[2],inactive
same,outcome,[3],inactive
OC(Cc1ccccc1Cl)(Cn1[nH]cnc1=S)C1(Cl)CC1 (stereo not drawn),outcome,[2],inactive
same,outcome,[3],inactive
Oc1c(Cl)cc(Cl)cc1Cl,outcome,[1],inactive
same,outcome,[2],inactive
same,outcome,[3],inactive
same,outcome,[4],inactive
CS(=O)(=O)c1ccc(C(=O)C2C(=O)CCCC2=O)c(Cl)c1COCC(F)(F)F,outcome,[5],inactive
same,outcome,[6],inactive
same,outcome,[2],inactive
same,outcome,[3],inactive
same,outcome,[4],inactive
same,outcome,[7],inactive
same,outcome,[8],inactive
same,outcome,[9],inactive
same,outcome,[10],inactive
Clc1cccc(Cl)c1Cl,outcome,[5],inactive
same,outcome,[6],inactive
same,outcome,[2],inactive
same,outcome,[3],inactive
same,outcome,[4],inactive
same,outcome,[7],inactive
same,outcome,[8],inactive
same,outcome,[9],inactive
same,outcome,[10],inactive
Oc1cc(Cl)c(Cl)cc1Cl,outcome,[1],inactive
same,AC50,[5],36300 nM (active)
same,AC50,[6],34200 nM (active)
same,outcome,[2],inactive
same,outcome,[3],inactive
same,outcome,[4],inactive
same,outcome,[7],inactive
same,outcome,[8],inactive
same,outcome,[9],inactive
same,outcome,[10],inactive
COC(=O)c1cc(Oc2ccc(Cl)cc2Cl)ccc1[N+](=O)[O-],outcome,[2],inactive
same,outcome,[3],inactive
O=C(Cc1ccccc1)OCCc1ccccc1,AC50,[5],3 nM (active)
same,AC50,[6],3 nM (active)
same,outcome,[2],inactive
same,outcome,[3],inactive
same,outcome,[4],inactive
same,outcome,[7],inactive
same,outcome,[8],inactive
same,outcome,[9],inactive
same,outcome,[10],inactive
O=C(N[C@H]1CN2CCC1CC2)c1ccc2c(c1)OCCO2,outcome,[2],inactive
same,outcome,[3],inactive
CCCCOC(=O)COC(=O)c1ccccc1C(=O)OCCCC,AC50,[5],19.6 nM (active)
same,AC50,[6],19.6 nM (active)
same,outcome,[2],inactive
same,outcome,[3],inactive
same,outcome,[4],inactive
same,AC50,[7],10.5 nM (active)
same,outcome,[8],inactive
same,outcome,[9],inactive
same,outcome,[10],inactive
C[As+](C)(C)CC(=O)[O-],outcome,[2],inactive
same,outcome,[3],inactive
